Reference: PubChem BioAssay AID1159580 (chemical genetic matrix, 2015)
In all, about 5,500 compounds went through this assay and about 2,000 (36%) were called active. Inconclusive results (about 18%) are left out. Rule as the data show it: active = normalized growth mostly below about 0.91 (no sharp cut-off); inconclusive = no clear call, values can overlap the other calls; inactive = mostly above about 0.92. Some of the results follow.

Test: chemical genetic growth profiling, strain panel (AID 1159580);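 also: tested at 20 µM; growth read once vehicle control cultures reached saturation at 30 °C; 1 = growth at the plate median or of vehicle wells; lower values mean less growth of the strain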
Conditions: S. cerevisiae deletion strains, growth OD

Measured: normalized growth

O=S(=O)(c1cccc2c(I)cccc12)N1CCCNCC1
inactive: locus YAL013W, strain DEP1, active compounds read low 0.983 | locus YAL040C, strain CLN3, active compounds read low 0.979 | locus YCL061C, strain MRC1 (second series), active compounds read low 0.984 | locus YDR150W, strain NUM1, active compounds read low 0.991 | locus YDR363W, strain ESC2, active compounds read low 0.958 | locus YER002W, strain NOP16, active compounds read low 1.01 | locus YGR078C, strain PAC10, active compounds read low 0.982 | locus YGR229C, strain SMI1, active compounds read low 1 | locus YJR075W, strain HOC1, active compounds read low 1.01 | locus YNL128W, strain TEP1, active compounds read low 1.06 | locus YNL153C, strain GIM3, active compounds read low 0.927 | locus YNL175C, strain NOP13, active compounds read low 0.995 | locus YNL197C, strain WHI3, active compounds read low 0.986 | locus YNL224C, strain SQS1, active compounds read low 1.02 | locus YOR083W, strain WHI5 (second series), active compounds read low 0.932 | locus YPL241C, strain CIN2, active compounds read low 0.984
